The source of these data is article PMC7862700, “An all-to-all approach to the identification of sequence-specific readers for epigenetic DNA modifications on cytosine”.

Experiment in all cases: DAPPL (digital affinity profiling via proximity ligation, sequencing); 10 mM Tris-HCl pH 7.5, 50 mM NaCl, 1 mM DTT, 4% glycerol, room temperature, 30 min; GST-TFs on glutathione beads, 16-mer random dsDNA library, 0.1% formaldehyde crosslink after washing; high values mean tight binding
The target of one assay is T1, FLI1 (Homo sapiens, UniProt Q01543 1-452).
T1 sequence: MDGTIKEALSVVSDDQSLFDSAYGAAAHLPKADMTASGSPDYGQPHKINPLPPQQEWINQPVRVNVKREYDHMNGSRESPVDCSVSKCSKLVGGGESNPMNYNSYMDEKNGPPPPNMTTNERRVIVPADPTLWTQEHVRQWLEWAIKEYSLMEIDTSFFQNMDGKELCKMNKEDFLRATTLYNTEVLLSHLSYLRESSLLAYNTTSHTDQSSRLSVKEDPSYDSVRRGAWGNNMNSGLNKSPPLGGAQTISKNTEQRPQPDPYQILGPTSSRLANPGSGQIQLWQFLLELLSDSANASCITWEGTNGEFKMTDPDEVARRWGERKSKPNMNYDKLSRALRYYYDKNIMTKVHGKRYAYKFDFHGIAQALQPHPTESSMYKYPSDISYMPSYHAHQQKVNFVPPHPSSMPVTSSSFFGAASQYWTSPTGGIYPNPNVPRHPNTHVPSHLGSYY
To be noted: protein: recombinant; tags: N-terminal GST; dsDNA, one strand shown. The method, boiled down: (§1)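 Each value of binding signal is a hexamer's read frequency for a factor divided by the same hexamer's frequency in the tag-only sample. Barcoded, bead-captured GST fusions of human transcription factors made in yeast were pooled with that sample and incubated with 200 nmole of a random double-stranded 16-mer DNA library in Tris/NaCl/DTT/glycerol buffer at room temperature for 30 min. Washing, 0.1% formaldehyde crosslinking, proximity ligation, PCR and Illumina NextSeq500 sequencing followed.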

The target in a further assay is T2, ELK1 (Homo sapiens, UniProt P19419 1-428).
T2 sequence: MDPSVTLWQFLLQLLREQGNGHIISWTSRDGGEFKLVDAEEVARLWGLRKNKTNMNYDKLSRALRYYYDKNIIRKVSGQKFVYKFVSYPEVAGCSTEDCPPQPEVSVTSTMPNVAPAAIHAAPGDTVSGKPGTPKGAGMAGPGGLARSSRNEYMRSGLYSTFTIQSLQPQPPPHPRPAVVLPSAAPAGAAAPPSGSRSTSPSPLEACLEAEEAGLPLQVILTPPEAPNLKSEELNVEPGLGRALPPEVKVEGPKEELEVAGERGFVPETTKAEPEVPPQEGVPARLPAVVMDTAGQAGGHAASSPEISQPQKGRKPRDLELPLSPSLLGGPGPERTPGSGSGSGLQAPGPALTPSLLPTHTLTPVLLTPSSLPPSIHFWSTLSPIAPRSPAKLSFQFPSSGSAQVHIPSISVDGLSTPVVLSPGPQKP
To be noted: protein: recombinant; tags: N-terminal GST; dsDNA, one strand shown. The gist of the method:
as §1

The target in the next assay is T3, GABPA (Homo sapiens, UniProt Q06546 1-454).
T3 sequence: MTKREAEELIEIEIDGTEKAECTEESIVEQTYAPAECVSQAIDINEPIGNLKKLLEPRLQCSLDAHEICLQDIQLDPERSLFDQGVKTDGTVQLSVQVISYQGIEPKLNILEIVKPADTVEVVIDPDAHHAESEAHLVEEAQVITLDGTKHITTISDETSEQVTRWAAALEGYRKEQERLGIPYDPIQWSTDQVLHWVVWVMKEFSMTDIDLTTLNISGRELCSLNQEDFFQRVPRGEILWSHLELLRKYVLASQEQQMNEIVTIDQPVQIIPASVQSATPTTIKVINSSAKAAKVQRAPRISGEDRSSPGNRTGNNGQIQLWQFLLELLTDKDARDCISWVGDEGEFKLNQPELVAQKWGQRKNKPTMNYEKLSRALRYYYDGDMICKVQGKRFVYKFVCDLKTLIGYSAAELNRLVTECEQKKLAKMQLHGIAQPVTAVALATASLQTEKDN
To be noted: protein: recombinant; tags: N-terminal GST; dsDNA, one strand shown. The gist of the method: as §1

A further assay has as its target T4, ERG (Homo sapiens, UniProt P11308 1-479).
T4 sequence: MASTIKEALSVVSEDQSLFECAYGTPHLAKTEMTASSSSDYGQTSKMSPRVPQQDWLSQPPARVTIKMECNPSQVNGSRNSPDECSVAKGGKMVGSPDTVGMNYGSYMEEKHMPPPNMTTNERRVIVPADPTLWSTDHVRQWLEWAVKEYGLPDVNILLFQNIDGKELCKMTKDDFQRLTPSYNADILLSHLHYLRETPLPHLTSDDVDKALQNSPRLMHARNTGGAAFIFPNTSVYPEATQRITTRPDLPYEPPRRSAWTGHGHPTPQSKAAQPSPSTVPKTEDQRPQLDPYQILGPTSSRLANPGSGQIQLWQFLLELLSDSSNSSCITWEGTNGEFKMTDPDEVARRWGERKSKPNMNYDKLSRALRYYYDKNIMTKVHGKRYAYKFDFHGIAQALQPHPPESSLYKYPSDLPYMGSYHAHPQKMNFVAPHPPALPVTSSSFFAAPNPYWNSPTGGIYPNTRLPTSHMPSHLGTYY
To be noted: protein: recombinant; tags: N-terminal GST; dsDNA, one strand shown. The gist of the method:
as §1

In another assay the target is ELF1 (Homo sapiens, UniProt P32519 1-619). The settings on record: protein: recombinant; tags: N-terminal GST; dsDNA, one strand shown. The gist of the method:
as §1

Another assay addresses T5, EHF (Homo sapiens, UniProt Q9NZC4 1-300).
T5 sequence: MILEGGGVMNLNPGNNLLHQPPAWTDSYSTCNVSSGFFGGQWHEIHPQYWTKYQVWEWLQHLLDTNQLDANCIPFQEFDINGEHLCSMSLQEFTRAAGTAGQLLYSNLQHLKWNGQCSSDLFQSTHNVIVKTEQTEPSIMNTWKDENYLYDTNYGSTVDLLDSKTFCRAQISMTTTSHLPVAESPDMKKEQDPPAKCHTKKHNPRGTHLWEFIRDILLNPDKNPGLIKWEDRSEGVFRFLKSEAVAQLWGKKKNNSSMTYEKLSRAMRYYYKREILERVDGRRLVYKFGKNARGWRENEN
The settings on record: protein: recombinant; tags: N-terminal GST; dsDNA, one strand shown. The method, boiled down: as §1

The target in the next assay is SPI1 (Homo sapiens, UniProt P17947 1-270). To be noted: protein: recombinant; tags: N-terminal GST; dsDNA, one strand shown. The gist of the method: as §1
In another assay the target is SPIB (Homo sapiens, UniProt Q01892 1-262). The settings on record: protein: recombinant; tags: N-terminal GST; dsDNA, one strand shown. The gist of the method:
as §1

The next assay deals with T6, ELK3 (Homo sapiens, UniProt P41970 1-407).
T6 sequence: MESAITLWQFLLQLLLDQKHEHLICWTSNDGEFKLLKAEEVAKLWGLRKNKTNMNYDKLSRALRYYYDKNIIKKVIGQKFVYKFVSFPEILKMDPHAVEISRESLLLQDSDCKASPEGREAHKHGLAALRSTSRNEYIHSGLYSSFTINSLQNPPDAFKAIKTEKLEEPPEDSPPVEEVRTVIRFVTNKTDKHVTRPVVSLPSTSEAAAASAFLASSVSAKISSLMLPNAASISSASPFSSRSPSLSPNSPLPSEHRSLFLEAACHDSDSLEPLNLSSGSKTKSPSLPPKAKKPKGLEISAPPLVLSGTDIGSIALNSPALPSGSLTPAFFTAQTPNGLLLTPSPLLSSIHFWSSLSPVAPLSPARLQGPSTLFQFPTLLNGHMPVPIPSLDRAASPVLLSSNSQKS
The settings on record: protein: recombinant; tags: N-terminal GST; dsDNA, one strand shown. The gist of the method:
as §1

The target of the next assay is T7, FEV (Homo sapiens, UniProt Q99581 1-238).
T7 sequence: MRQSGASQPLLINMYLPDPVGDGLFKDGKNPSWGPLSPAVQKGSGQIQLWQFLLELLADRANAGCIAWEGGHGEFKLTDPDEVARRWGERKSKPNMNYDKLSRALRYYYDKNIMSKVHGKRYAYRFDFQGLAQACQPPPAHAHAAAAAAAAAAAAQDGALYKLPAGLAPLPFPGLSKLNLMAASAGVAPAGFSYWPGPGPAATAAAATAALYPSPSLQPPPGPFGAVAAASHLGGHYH
To be noted: protein: recombinant; tags: N-terminal GST; dsDNA, one strand shown. The method, boiled down:
as §1

For another assay, the target named is ETV5 (Homo sapiens, UniProt P41161 1-510). To be noted: protein: recombinant; tags: N-terminal GST; dsDNA, one strand shown. The gist of the method: as §1
Sequence of ETV5 (P41161 whole entry): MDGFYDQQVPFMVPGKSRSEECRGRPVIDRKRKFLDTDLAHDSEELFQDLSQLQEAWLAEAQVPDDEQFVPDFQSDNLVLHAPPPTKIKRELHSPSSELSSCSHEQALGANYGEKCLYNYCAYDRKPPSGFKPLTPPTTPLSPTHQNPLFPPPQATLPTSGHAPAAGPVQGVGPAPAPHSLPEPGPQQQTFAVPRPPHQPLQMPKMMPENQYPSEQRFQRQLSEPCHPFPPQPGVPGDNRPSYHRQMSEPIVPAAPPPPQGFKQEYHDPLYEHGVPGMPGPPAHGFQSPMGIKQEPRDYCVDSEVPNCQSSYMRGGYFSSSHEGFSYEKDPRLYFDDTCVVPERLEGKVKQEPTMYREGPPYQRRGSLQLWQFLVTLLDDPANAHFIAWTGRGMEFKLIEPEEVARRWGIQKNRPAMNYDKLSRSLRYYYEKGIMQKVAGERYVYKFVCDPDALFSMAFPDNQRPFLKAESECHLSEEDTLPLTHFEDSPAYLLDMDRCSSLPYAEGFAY
The next assay deals with HSF1 (Homo sapiens, UniProt Q00613 1-529). To be noted: protein: recombinant; tags: N-terminal GST; chain copies: 3; dsDNA, one strand shown. The method, boiled down: as §1
Sequence of HSF1 (Q00613 whole entry): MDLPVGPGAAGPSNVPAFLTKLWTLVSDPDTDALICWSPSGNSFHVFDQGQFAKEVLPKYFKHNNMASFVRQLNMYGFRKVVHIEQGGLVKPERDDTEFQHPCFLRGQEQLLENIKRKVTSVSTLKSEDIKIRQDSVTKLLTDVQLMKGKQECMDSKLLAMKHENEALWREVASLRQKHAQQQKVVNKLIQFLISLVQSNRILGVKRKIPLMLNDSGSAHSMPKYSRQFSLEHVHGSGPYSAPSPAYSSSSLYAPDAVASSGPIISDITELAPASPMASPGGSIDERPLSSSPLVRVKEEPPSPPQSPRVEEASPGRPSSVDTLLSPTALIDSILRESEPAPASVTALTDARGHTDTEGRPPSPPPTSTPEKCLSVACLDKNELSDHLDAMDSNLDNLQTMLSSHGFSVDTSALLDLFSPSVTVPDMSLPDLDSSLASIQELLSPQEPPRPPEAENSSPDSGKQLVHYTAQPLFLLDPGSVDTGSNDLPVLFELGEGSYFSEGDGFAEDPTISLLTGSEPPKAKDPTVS
Another assay deals with ELF4 (Homo sapiens, UniProt Q99607 1-663). The settings on record: protein: recombinant; tags: N-terminal GST; dsDNA, one strand shown. The method, boiled down:
as §1

For a further assay, the target named is T8, ELK4 (Homo sapiens, UniProt P28324-2 1-405).
T8 sequence: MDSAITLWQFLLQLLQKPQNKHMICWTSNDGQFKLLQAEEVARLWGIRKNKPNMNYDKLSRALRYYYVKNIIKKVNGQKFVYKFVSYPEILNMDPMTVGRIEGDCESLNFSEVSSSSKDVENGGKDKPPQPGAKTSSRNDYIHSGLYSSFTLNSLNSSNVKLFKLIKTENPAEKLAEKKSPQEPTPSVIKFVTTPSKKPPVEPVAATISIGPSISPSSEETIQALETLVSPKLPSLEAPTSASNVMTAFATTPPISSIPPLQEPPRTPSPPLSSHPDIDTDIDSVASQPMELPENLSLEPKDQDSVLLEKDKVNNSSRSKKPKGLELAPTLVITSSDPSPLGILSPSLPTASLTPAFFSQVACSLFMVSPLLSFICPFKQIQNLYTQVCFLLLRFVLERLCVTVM
The settings on record: protein: recombinant; tags: N-terminal GST; dsDNA, one strand shown. The gist of the method: as §1

A further assay addresses T9, ELF3 (Homo sapiens, UniProt P78545 1-371).
T9 sequence: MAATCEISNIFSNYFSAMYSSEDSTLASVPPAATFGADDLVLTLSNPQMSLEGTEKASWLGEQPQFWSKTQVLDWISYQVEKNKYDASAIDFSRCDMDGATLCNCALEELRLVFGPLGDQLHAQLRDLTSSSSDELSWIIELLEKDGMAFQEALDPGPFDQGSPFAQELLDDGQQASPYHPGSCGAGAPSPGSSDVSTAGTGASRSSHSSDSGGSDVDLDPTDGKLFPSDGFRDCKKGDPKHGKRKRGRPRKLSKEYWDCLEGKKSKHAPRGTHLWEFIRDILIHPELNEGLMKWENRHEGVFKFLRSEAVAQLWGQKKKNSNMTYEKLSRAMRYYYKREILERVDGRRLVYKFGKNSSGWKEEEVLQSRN
To be noted: protein: recombinant; tags: N-terminal GST; dsDNA, one strand shown. The method, boiled down:
as §1

A further assay has as its target CRX (Homo sapiens, UniProt O43186 1-299). The settings on record: protein: recombinant; tags: N-terminal GST; dsDNA, one strand shown. The gist of the method: as §1
The target in a further assay is ETV1 (Homo sapiens, UniProt P50549 1-477). To be noted: protein: recombinant; tags: N-terminal GST; dsDNA, one strand shown. The method, boiled down:
as §1

Sequence of ELF1 (P32519 whole entry): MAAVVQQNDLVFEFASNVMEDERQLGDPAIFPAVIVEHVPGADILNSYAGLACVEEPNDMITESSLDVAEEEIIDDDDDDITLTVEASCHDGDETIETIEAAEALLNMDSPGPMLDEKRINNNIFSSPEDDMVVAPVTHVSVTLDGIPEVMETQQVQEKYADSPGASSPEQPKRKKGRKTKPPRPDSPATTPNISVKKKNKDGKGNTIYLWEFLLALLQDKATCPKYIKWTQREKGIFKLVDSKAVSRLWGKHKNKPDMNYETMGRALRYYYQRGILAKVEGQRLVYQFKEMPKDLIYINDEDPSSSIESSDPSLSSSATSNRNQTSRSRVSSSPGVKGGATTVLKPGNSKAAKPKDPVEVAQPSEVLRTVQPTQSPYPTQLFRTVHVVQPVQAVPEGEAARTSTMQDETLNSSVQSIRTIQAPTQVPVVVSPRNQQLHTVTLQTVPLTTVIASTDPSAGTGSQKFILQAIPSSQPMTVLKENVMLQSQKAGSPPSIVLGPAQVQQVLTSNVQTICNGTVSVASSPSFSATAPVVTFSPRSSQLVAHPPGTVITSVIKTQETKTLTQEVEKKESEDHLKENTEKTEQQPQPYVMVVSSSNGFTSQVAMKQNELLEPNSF
Sequence of SPIB (Q01892 whole entry): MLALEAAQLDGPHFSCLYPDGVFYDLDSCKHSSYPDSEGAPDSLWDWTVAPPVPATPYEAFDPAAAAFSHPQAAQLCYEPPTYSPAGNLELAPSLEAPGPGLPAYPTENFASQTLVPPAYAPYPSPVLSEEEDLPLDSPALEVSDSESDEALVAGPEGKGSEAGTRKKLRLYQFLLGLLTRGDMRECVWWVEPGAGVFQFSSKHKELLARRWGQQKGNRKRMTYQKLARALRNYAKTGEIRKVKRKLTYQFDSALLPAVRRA
Sequence of ELF4 (Q99607 whole entry): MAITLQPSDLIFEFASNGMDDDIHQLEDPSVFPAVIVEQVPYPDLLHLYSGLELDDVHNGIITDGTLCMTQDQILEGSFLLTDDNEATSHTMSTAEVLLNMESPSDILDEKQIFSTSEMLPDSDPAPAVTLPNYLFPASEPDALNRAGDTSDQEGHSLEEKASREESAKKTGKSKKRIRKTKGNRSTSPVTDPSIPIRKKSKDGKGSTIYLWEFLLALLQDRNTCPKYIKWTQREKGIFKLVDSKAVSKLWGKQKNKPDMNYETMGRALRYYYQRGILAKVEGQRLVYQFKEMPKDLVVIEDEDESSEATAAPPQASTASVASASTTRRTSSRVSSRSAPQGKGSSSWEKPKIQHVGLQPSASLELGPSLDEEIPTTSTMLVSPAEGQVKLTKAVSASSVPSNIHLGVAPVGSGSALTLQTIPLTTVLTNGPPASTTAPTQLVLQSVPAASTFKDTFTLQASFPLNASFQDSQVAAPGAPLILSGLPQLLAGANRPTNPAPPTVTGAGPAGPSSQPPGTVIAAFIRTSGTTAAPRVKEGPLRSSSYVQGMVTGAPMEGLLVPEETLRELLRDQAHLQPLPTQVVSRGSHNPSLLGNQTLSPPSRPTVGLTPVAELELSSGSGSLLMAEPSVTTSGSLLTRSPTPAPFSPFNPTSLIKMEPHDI
Sequence of CRX (O43186 whole entry): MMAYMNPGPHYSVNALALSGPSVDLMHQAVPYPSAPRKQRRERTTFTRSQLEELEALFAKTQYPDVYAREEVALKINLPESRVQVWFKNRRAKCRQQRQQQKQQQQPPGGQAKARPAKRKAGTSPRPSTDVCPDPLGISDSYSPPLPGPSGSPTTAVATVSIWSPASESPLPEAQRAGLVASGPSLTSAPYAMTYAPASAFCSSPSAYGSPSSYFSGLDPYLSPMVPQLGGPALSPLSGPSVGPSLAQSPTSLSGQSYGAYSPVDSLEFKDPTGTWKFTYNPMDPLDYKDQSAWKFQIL
Sequence of ETV1 (P50549 whole entry): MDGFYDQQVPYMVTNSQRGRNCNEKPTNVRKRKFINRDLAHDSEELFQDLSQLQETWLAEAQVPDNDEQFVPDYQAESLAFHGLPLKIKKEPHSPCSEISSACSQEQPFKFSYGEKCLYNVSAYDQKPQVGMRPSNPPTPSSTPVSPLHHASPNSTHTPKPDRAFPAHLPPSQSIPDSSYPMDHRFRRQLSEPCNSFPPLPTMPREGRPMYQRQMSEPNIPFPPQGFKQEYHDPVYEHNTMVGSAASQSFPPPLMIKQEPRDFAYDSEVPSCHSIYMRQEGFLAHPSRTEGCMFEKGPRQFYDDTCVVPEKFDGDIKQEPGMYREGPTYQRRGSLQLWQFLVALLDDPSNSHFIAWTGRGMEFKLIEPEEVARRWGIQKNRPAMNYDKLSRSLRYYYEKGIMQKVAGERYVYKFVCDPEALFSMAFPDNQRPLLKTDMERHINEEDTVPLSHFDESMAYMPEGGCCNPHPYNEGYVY

As to TACACG, the binding signal in the assay with FLI1 was 1.13 fold enrichment (6-mer frequency, TF over GST control); in the assay with ELK1 it was 1.11 fold enrichment (6-mer frequency, TF over GST control); in the assay with GABPA it was 1.19 fold enrichment (6-mer frequency, TF over GST control); in the assay with ERG, 1.1 fold enrichment (6-mer frequency, TF over GST control); in the assay with ELF1, 1.16 fold enrichment (6-mer frequency, TF over GST control); in the assay with EHF, 1.1 fold enrichment (6-mer frequency, TF over GST control). The binding signal is 1.07 fold enrichment (6-mer frequency, TF over GST control) with SPI1; 1.16 fold enrichment (6-mer frequency, TF over GST control) in the assay with SPIB; 1.19 fold enrichment (6-mer frequency, TF over GST control) with ELK3; 1.12 fold enrichment (6-mer frequency, TF over GST control) with FEV; 1.22 fold enrichment (6-mer frequency, TF over GST control) with ETV5; 1.04 fold enrichment (6-mer frequency, TF over GST control) with HSF1. For the same sequence, the binding signal is 1.14 fold enrichment (6-mer frequency, TF over GST control) with ELF4; 1.21 fold enrichment (6-mer frequency, TF over GST control) in the assay with ELK4; 1.15 fold enrichment (6-mer frequency, TF over GST control) with ELF3; 1.1 fold enrichment (6-mer frequency, TF over GST control) with CRX; 1.16 fold enrichment (6-mer frequency, TF over GST control) in the assay with ETV1.
